# In ChEMBL document CHEMBL3988442, “University of Dundee, Small-Polar-MMV Screening Library” (2021):
# In all, about 66,000 compounds went through this assay and about 960 (1.5%) showed an effect of 50% or more. What follows is part of a selection rich in strong results, with near analogues and random picks from the rest.
# Test system: Trypanosoma brucei
# Assay: Trypanosoma brucei 72 hour study
# Type: functional, organism-based
# Parameters: scale not given: in the data most compounds retested in dose-response had high values
smiles,measurement,setting,value
CN(CCOc1cccc(S(C)(=O)=O)c1)c1ccccc1,Percent Effect,"30 µM, 30.03 µM",-2.31%
CCCOc1ccc(Cl)cc1CNc1ncnc2oc(C)nc12,Percent Effect,"30.3 µM, […]",18.57%
CCC(CNc1ncnc2oc(C)nc12)Cc1ccccc1 (configuration not stated),Percent Effect,"30.3 µM, […]",10.79%
CCCOc1ccccc1CCCNc1ncnc2oc(C)nc12,Percent Effect,"30.3 µM, […]",99.92%
CC(=O)N1CCN(Cc2ccsc2)CC2(CC(=O)N(C)C2)C1.O=C(O)C(F)(F)F (configuration not stated),Percent Effect,"30.3 µM, […]",-65.69%
O=C(c1cc(Cl)c[nH]c1=O)N1C[C@@H]2CC[C@H](C1)N(Cc1ccccc1)C2,Percent Effect,"30 µM, 30.03 µM",-61.83%
CC(=O)N1N=C(COc2ccc(Cl)cc2)OC1c1ccccc1 (configuration not stated),Percent Effect,"30 µM, 30.03 µM",-14.14%
CC(C)c1cc(NC(=O)c2ccc(C(=O)NC(C)(C)C)cc2)[nH]n1,Percent Effect,"30 µM, 30.03 µM",33.13%
Cc1ccc(CC(=O)Nc2cc(C(C)C)n[nH]2)cn1,Percent Effect,"30.3 µM, […]",101.5%
same,Percent Effect,"10 mM, 10 mM as filed; unlikely as a test dose",101.9%
CC(C)c1cc(NC(=O)Cn2cnc3ccccc3c2=O)[nH]n1,Percent Effect,"30 µM, 30.03 µM",1.416%
CC(C)c1cc(NC(=O)c2ccc(NC3CC3)nc2)[nH]n1,Percent Effect,"30 µM, 30.03 µM",40.22%
CC(C)c1cc(NC(=O)c2ccncc2)[nH]n1,Percent Effect,"30.3 µM, […]",16.87%
same,Percent Effect,"10 mM, 10 mM as filed; unlikely as a test dose",-12.06%
CC(C)c1cc(NC(=O)c2ccc([S+]([O-])C(C)C)cc2)[nH]n1 (configuration not stated),Percent Effect,"30.3 µM, […]",80.42%
same,Percent Effect,"10 mM, 10 mM as filed; unlikely as a test dose",77.43%
Cc1ccc(CC(=O)NCC(O)c2cc(Cl)cc(Cl)c2)cn1 (configuration not stated),Percent Effect,"30 µM, 30.03 µM",-24.81%
Cc1ccc(C(=O)Nc2cc(C(C)C)n[nH]2)cn1,Percent Effect,"30 µM, 30.03 µM",54.96%
CC(C)c1cc(NC(=O)c2cccnc2)[nH]n1,Percent Effect,"30.3 µM, […]",11.06%
same,Percent Effect,"10 mM, 10 mM as filed; unlikely as a test dose",-25.28%
NCc1cnn(-c2ccccc2C(=O)NCc2ccccn2)c1,Percent Effect,"30.3 µM, […]",5.478%
O=C(O)C(F)(F)F.O=C1CC2(CCN(Cc3ccco3)C2)CN1c1ccc2c(c1)OCO2 (configuration not stated),Percent Effect,"30 µM, 30.03 µM",43.65%
CN(C)C(=O)CN1C(=O)CCC12CCN(Cc1cccn1C)CC2.O=C(O)C(F)(F)F,Percent Effect,"30.3 µM, […]",-2.653%
COc1ccc([C@@H]2CN(C(=O)CCC(F)(F)F)C[C@H]2NC(C)=O)cc1,Percent Effect,"30 µM, 30.03 µM",98.96%
CCOCC(=O)N1C[C@@H](NC(C)=O)[C@H](c2ccc(OC)cc2)C1,Percent Effect,"30 µM, 30.03 µM",-1.358%
COc1ccc([C@@H]2CN(C(=O)CS(C)(=O)=O)C[C@H]2NC(C)=O)cc1,Percent Effect,"30 µM, 30.03 µM",-86.91%
COc1cccc(CN2CCCC3(CCN(C(=O)c4ccco4)C3)C2)c1 (configuration not stated),Percent Effect,"30.3 µM, […]",7.427%
Cc1cc(C)n(C2CN(CC(=O)N(C)Cc3cnn(C)c3)C2)n1,Percent Effect,"30 µM, 30.03 µM",17.09%
Cc1cc(C)n(C2CN(CC(=O)N(C)Cc3ccsc3)C2)n1,Percent Effect,"30 µM, 30.03 µM",62.05%
COc1cccc(CN(C)C(=O)CN2CC(n3nc(C)cc3C)C2)c1,Percent Effect,"30 µM, 30.03 µM",1.154%
O=C(O)C(F)(F)F.O=C([C@H]1C[C@H]2OCC[C@H]2N(Cc2ccc(F)cc2)C1)N1CCCCO1,Percent Effect,"30.3 µM, […]",-288.9%
Cc1ccc(CNC(=O)NCc2nccn2C)c(OC(C)(C)C)c1,Percent Effect,"30 µM, 30.03 µM",-10.65%
CCn1ccnc1CNCc1ccc(C)cc1OC(C)(C)C,Percent Effect,"30 µM, 30.03 µM",59.89%
Cc1ccc(CNCc2nccn2C)c(OC(C)(C)C)c1,Percent Effect,"30 µM, 30.03 µM",-9.651%
Cl.c1nc(N2CCOCC2)ncc1-c1cncn1CCCN1CCCCC1,Percent Effect,"30.3 µM, […]",-26.24%
CCn1cc(NC(=O)NCC(O)COc2ccccc2)cn1 (configuration not stated),Percent Effect,10 µM,2.207%
Cc1ncc2c(n1)CN(CCCc1ccccc1)CC2,Percent Effect,"30.3 µM, […]",13.17%
same,Percent Effect,"10 mM, 10 mM as filed; unlikely as a test dose",-28.02%
CN1CCCCC1c1ncc2c(n1)CCN(Cc1ccc(F)cc1)C2 (configuration not stated),Percent Effect,"30.3 µM, […]",42.96%
CN1CCCCC1c1ncc2c(n1)CCN(Cc1ccccc1Cl)C2 (configuration not stated),Percent Effect,"30 µM, 30.03 µM",-6.551%
CN1CCCCC1c1ncc2c(n1)CCN(CCCc1ccccc1)C2 (configuration not stated),Percent Effect,"30.3 µM, […]",98.5%
COc1ccc(CN2CCc3nc(C4CCCCN4C)ncc3C2)cc1 (configuration not stated),Percent Effect,"30 µM, 30.03 µM",-5.648%
CN1CCCCC1c1ncc2c(n1)CCN(Cc1ccc(Cl)c(F)c1)C2 (configuration not stated),Percent Effect,"30.3 µM, […]",88.41%
O=C(C1CCOCC1)N1C[C@H]2CCC[C@@]2(COc2ccccn2)C1.O=C(O)C(F)(F)F,Percent Effect,"30 µM, 30.03 µM",15.32%
Cl.Cn1nc(C2CCCN(Cc3cc(F)cc(F)c3)C2)c2nccnc21 (configuration not stated),Percent Effect,"30.3 µM, […]",30.77%
CNC(=O)[C@@H]1C[C@@H](N)CN1C1CCN(Cc2ccccn2)CC1,Percent Effect,"30.3 µM, […]",-17.78%
CCNC(=O)[C@@H]1C[C@H](N)CN1C1CCN(c2ccccc2OC)CC1,Percent Effect,"30.3 µM, […]",99.36%
CNC(=O)[C@@H]1C[C@@H](N)CN1C1CCN(c2ccccc2F)CC1,Percent Effect,"30.3 µM, […]",11.28%
O=C(NCCCn1nc2ccccn2c1=O)Nc1ccccc1,Percent Effect,"30.3 µM, […]",-36.69%
Cc1ccc(-n2c(C)nnc2SCC(O)COCc2ccco2)cc1 (configuration not stated),Percent Effect,"30.3 µM, […]",100%
OC(COCc1ccco1)CSc1nnc2ccccn12 (configuration not stated),Percent Effect,"30.3 µM, […]",-18.97%
OC(COCc1ccco1)CN1CCC(Cn2cccn2)CC1 (configuration not stated),Percent Effect,"30 µM, 30.03 µM",-22.56%
OC(COc1ccc(F)cc1)CN1CCC(c2ccn[nH]2)CC1 (configuration not stated),Percent Effect,10 µM,90.5%
N#Cc1ccc(OCC(O)CN2CCC(c3ccn[nH]3)CC2)cc1 (configuration not stated),Percent Effect,10 µM,5.752%
OC(COc1ccccc1)CN1CCC(c2ccn[nH]2)CC1 (configuration not stated),Percent Effect,"30 µM, 30.03 µM",-29.13%
CN1[C@H](Cn2cccn2)C[C@@H]2CN(Cc3cccs3)CC[C@@H]21.O=C(O)C(F)(F)F.O=C(O)C(F)(F)F.O=C(O)C(F)(F)F,Percent Effect,"30.3 µM, […]",-3.772%
CN(C)CCn1c([C@H]2CCCO2)cc2cccnc21,Percent Effect,"30.3 µM, […]",1.858%
O=C(O)C(F)(F)F.O=S(=O)(C1CC1)N1CC[C@]2(C[C@@H](Oc3ncccc3F)CO2)C1,Percent Effect,"30 µM, 30.03 µM",13.6%
CCc1cnc(N2CC[C@@H]3CN(CCC(C)C)S(=O)(=O)[C@@H]3CC2)nc1.O=C(O)C(F)(F)F,Percent Effect,"30.3 µM, […]",50.26%
CC(C)CN1C[C@H]2CCN(c3ncccn3)CC[C@H]2S1(=O)=O.O=C(O)C(F)(F)F,Percent Effect,"30 µM, 30.03 µM",7.131%
Cc1cnc(N2CC[C@@H]3CN(CCC(C)C)S(=O)(=O)[C@@H]3CC2)nc1,Percent Effect,"30.3 µM, […]",13.68%
COc1ccccc1OCCc1cc(C2CCNC2)n[nH]1.Cl.Cl (configuration not stated),Percent Effect,"30.3 µM, […]",-27.23%
Cc1cnc(C(=O)N2CCC(COCc3ccccc3)C2)cn1 (configuration not stated),Percent Effect,"30.3 µM, […]",-6.003%
CC(C)(C)C(=O)N1CCC(COCc2ccccc2)C1 (configuration not stated),Percent Effect,"30.3 µM, […]",100.1%
CC(=O)N1CCN(C)CC(COCc2ccccc2)C1 (configuration not stated),Percent Effect,"30.3 µM, […]",18.55%
Cc1nn(C)c2c(=O)n(CC(=O)NCc3ccccn3)ccc12,Percent Effect,"30 µM, 30.03 µM",-0.211%
CC(C)C(O)CCNC(=O)Nc1cc(F)ccc1-n1cccn1 (configuration not stated),Percent Effect,"30.3 µM, […]",88.94%
CC(C)C(CCO)NC(=O)Nc1cc(F)ccc1-n1cccn1 (configuration not stated),Percent Effect,"30.3 µM, […]",-14.63%
C[S+]([O-])CCNC(=O)Nc1cc(F)ccc1-n1cccn1 (configuration not stated),Percent Effect,"30.3 µM, […]",-162.3%
CN(CCO)C[C@@H]1CN(C2CCN(c3ccccc3Cl)CC2)C[C@@H]1CO,Percent Effect,"30 µM, 30.03 µM",13.3%
CC1CN(Cc2cccnc2)CCN1c1ccc2nncn2n1 (configuration not stated),Percent Effect,"30.3 µM, […]",7.126%
same,Percent Effect,"10 mM, 10 mM as filed; unlikely as a test dose",-16.61%
CC1CN(Cc2cccc(C#N)c2)CCN1c1ccc2nncn2n1 (configuration not stated),Percent Effect,"30 µM, 30.03 µM",-20.22%
CC1CN(CC(=O)NC2CCCC2)CCN1c1ccc2nncn2n1 (configuration not stated),Percent Effect,"30 µM, 30.03 µM",-13.42%
CC1CN(CC2CCCC2)CCN1c1ccc2nncn2n1 (configuration not stated),Percent Effect,"30 µM, 30.03 µM",98.48%
CC1CN(CC2CCCCC2)CCN1c1ccc2nncn2n1 (configuration not stated),Percent Effect,"30 µM, 30.03 µM",-45.41%
COc1cccc(CN2CCN(c3ccc4nncn4n3)C(C)C2)c1 (configuration not stated),Percent Effect,"30 µM, 30.03 µM",97.2%
CC(C)(C)c1nc(CNC(=O)N2CCc3ccccc3C2CO)no1 (configuration not stated),Percent Effect,"30.3 µM, […]",6.013%
Cc1cc(C(=O)N2CCOC(c3nc(C(C)C)n[nH]3)C2)c(C)s1 (configuration not stated),Percent Effect,"30.3 µM, […]",17.14%
CC(C)(CO)Nc1cc(-c2cn[nH]c2)ncn1.Cl,Percent Effect,"30.3 µM, […]",-11.12%
Cc1cc(-c2cnc(N3CCNC(=O)C3)nc2-c2cccnc2C)on1,Percent Effect,"30 µM, 30.03 µM",16.74%
Cc1cc(-c2cnc(N3CCCC(C)C3)nc2C(C)C)on1 (configuration not stated),Percent Effect,"30.3 µM, […]",-16.22%
Cc1cc(-c2cnc(N3CCC(O)CC3)nc2-c2cccnc2C)on1,Percent Effect,"30.3 µM, […]",-31.41%
Cc1cc(-c2cnc(N3CCCC(C)C3)nc2-c2cccnc2C)on1.Cl (configuration not stated),Percent Effect,"30.3 µM, […]",58.57%
Cc1cc(-c2cnc(N3CCOCC3)nc2-c2cccnc2C)on1,Percent Effect,"30.3 µM, […]",-10.3%
Cc1cc(-c2cnc(N3CCCCCC3)nc2-c2cccnc2C)on1,Percent Effect,"30.3 µM, […]",55.42%
Cc1ccc(-c2ccnc(NC(c3ncccc3C)C3CC3)n2)c(C)n1 (configuration not stated),Percent Effect,"30 µM, 30.03 µM",-69.26%
CC(=O)N1CCO[C@@H]2CN(Cc3ccccc3F)C[C@@H]2C1.O=C(O)C(F)(F)F,Percent Effect,"30.3 µM, […]",-73.74%
O=C1OCCN1CC(=O)N1C[C@H]2CC[C@@H]1CN(Cc1cscn1)C2,Percent Effect,"30 µM, 30.03 µM",-38.65%
CNc1ccc(C(=O)N(C)Cc2ccc3ccccc3n2)cn1,Percent Effect,"30.3 µM, […]",5.672%
COc1ncccc1C(=O)N1CC[C@]2(C[C@@H](Oc3cccnc3)CO2)C1.O=C(O)C(F)(F)F.O=C(O)C(F)(F)F,Percent Effect,"30 µM, 30.03 µM",55.04%
COc1ncccc1C(=O)N1CCC2(CC1)CC(OC)CO2.O=C(O)C(F)(F)F (configuration not stated),Percent Effect,"30.3 µM, […]",-51.01%
Cn1ccnc1C(=O)N1CCC2(CC1)CC(Oc1cccnc1)CO2.O=C(O)C(F)(F)F (configuration not stated),Percent Effect,"30 µM, 30.03 µM",24.28%
Cn1ccc(C(=O)NC2CCC23CCN(CC2CCOCC2)CC3)c1.O=C(O)C(F)(F)F (configuration not stated),Percent Effect,"30 µM, 30.03 µM",-17.43%
COCCN1CCCn2c(nc(CNS(C)(=O)=O)cc2=O)C1.O=C(O)C(F)(F)F,Percent Effect,"30.3 µM, […]",5.593%
CC(=O)N1N=C(c2ccccc2)OC1C(=O)NCCc1ccc(C)cc1 (configuration not stated),Percent Effect,"30.3 µM, […]",99.94%
same,Percent Effect,"10 mM, 10 mM as filed; unlikely as a test dose",-45.21%
CC(=O)N1N=C(c2ccccc2)OC1C(=O)NCCc1ccc(O)cc1 (configuration not stated),Percent Effect,"30.3 µM, […]",-23.74%
same,Percent Effect,"10 mM, 10 mM as filed; unlikely as a test dose",-98.13%
CC(=O)N1N=C(c2ccccc2)OC1C(=O)NCCc1ccc(Cl)cc1 (configuration not stated),Percent Effect,"30.3 µM, […]",-41.87%
same,Percent Effect,"10 mM, 10 mM as filed; unlikely as a test dose",-29.49%
O=C(Cc1cccc(F)c1)N1CCn2cc(Cn3cccn3)nc2C1.O=C(O)C(F)(F)F,Percent Effect,"30.3 µM, […]",-215.4%
